{
  "source": "paper PMC4102417",
  "data": [
    {"tested_on": "murine 3T3 fibroblasts", "test": "primary screen, percent viability or growth; higher = less effect of the substance", "procedure": "Similarly, for measuring the cytotoxicity concentration (CC50) for 3T3 fibroblast cells, cultures were incubated with drugs for 72 hours and developed using Alamar Blue (Alamar Biosciences Inc, Sacramento, CA) as previously described.", "units": {"Mammalian (3T3) cell % growth at 10 uM": "%"}, "values": [
      {"smiles": "COc1cc2c(cc1OC)C1C(=O)c3c(cc4c(c3O)C=CC(C)(C)O4)OC1CO2", "note": "(stereo not shown)", "Mammalian (3T3) cell % growth at 10 uM": 34.3},
      {"smiles": "O=c1c(-c2cc(O)c(O)c(O)c2)coc2cc(O)c(O)c(O)c12", "Mammalian (3T3) cell % growth at 10 uM": 73.7},
      {"smiles": "Cl.Fc1ccc(C2CCNCC2COc2ccc3c(c2)OCO3)cc1", "note": "(stereo not shown)", "Mammalian (3T3) cell % growth at 10 uM": 100},
      {"smiles": "CC1=CC(=O)C2C(C)(C)CCCC2(C)C1(O)CCc1ccoc1", "note": "(stereo not shown)", "Mammalian (3T3) cell % growth at 10 uM": 75.8},
      {"smiles": "O=c1c(O)c(-c2ccc(O)c(O)c2)oc2c(O[C@@H]3O[C@H](CO)[C@@H](O)[C@H](O)[C@H]3O)c(O)cc(O)c12", "Mammalian (3T3) cell % growth at 10 uM": 100},
      {"smiles": "C=CC(C)(O)CCC1C(=C)CC(O)C2C(C)(C)CCCC12C", "note": "(stereo not shown)", "Mammalian (3T3) cell % growth at 10 uM": 74},
      {"smiles": "N=C(N)c1ccc(OCCCCCOc2ccc(C(=N)N)cc2)cc1.O=S(=O)(O)CCO", "Mammalian (3T3) cell % growth at 10 uM": 94.8},
      {"smiles": "CN1CCC(=C2c3ccccc3CCc3sccc32)CC1.O=C(O)CC(O)C(=O)O", "Mammalian (3T3) cell % growth at 10 uM": 86.5},
      {"smiles": "CC1=CC(=O)c2ccccc2C1=O", "Mammalian (3T3) cell % growth at 10 uM": 0.5},
      {"smiles": "C=CC(C1=CC(=O)C(OC)=CC1=O)c1ccccc1", "note": "(stereo not shown)", "Mammalian (3T3) cell % growth at 10 uM": 0.9},
      {"smiles": "CNc1ccc(C(=O)CC(O)CCC(C)C2OC(=O)CC(O)CC(=O)CC(O)CC(O)CC(O)CC(O)CC3(O)CC(O)C(C(=O)OC)C(CC(O[C@@H]4O[C@H](C)[C@@H](O)[C@H](N)[C@@H]4O)/C=C/C=C/C=C/C=C\\C=C/C=C/C=C/C2C)O3)cc1", "note": "(stereo partly shown)", "Mammalian (3T3) cell % growth at 10 uM": 97.3},
      {"smiles": "CC(C)C(C)/C=C/C(C)C1CCC2C3=CC=C4CC(O)CCC4(C)C3CCC21C", "note": "(stereo not shown)", "Mammalian (3T3) cell % growth at 10 uM": 99.6},
      {"smiles": "N[C@@H](Cc1ccc(O)c(O)c1)C(=O)O", "Mammalian (3T3) cell % growth at 10 uM": 3.9},
      {"smiles": "O=C(CCCN1CCC2(CC1)C(=O)NCN2c1ccccc1)c1ccc(F)cc1", "Mammalian (3T3) cell % growth at 10 uM": 94.7},
      {"smiles": "CCN(CC)CCCC(C)Nc1c2ccc(Cl)cc2nc2ccc(OC)cc12.Cl.Cl", "note": "(stereo not shown)", "Mammalian (3T3) cell % growth at 10 uM": 5.3},
      {"smiles": "COc1cc(O)c(C(=O)/C=C/c2ccc(OC)c(O)c2)c(OC)c1", "Mammalian (3T3) cell % growth at 10 uM": 6},
      {"smiles": "N[C@H](C(=O)O)[C@@H]1CC(Cl)=NO1", "Mammalian (3T3) cell % growth at 10 uM": 48.2},
      {"smiles": "CC(=O)Oc1ccc2c(c1)CCC1C2CCC2(C)C1CC(OC(C)=O)[C@@H]2OC(C)=O", "note": "(stereo partly shown)", "Mammalian (3T3) cell % growth at 10 uM": 60.7},
      {"smiles": "COc1cc2ccc(=O)oc2c(O)c1O", "Mammalian (3T3) cell % growth at 10 uM": 100},
      {"smiles": "CC(=O)OC1CC2C(C)(C)C(O)CCC2(C)C2CCC3(C)C(c4ccoc4)OC(=O)C4OC43C12C", "note": "(stereo not shown)", "Mammalian (3T3) cell % growth at 10 uM": 76.3},
      {"smiles": "CC1OC(OC2C(OC3CCC4(C)C(CCC5(C)C4CC=C4C6CC(C)(C)CCC6(C(=O)O)CCC45C)C3(C)CO)OCC(O)C2O)C(O)C(O)C1O", "note": "(stereo not shown)", "Mammalian (3T3) cell % growth at 10 uM": 6.8},
      {"smiles": "CCOC(=O)C1=C(COCCN)NC(C)=C(C(=O)OC)C1c1ccccc1Cl.O=S(=O)(O)c1ccccc1", "note": "(stereo not shown)", "Mammalian (3T3) cell % growth at 10 uM": 100},
      {"smiles": "CN1CCN(CCCN2c3ccccc3Sc3ccc(C(F)(F)F)cc32)CC1", "Mammalian (3T3) cell % growth at 10 uM": 94.7},
      {"smiles": "CC12C=CC(=O)C=C1CCC1C2CCC2(C)C(=O)CCC12", "note": "(stereo not shown)", "Mammalian (3T3) cell % growth at 10 uM": 72.1},
      {"smiles": "CC[C@@H](C(=O)[C@@H](C)[C@@H](O)[C@H](C)CCc1ccc(C)c(O)c1C(=O)O)[C@H]1O[C@](CC)([C@H]2CC[C@](O)(CC)[C@H](C)O2)C[C@@H]1C", "Mammalian (3T3) cell % growth at 10 uM": 50.1},
      {"smiles": "COC(=O)C1=C(C)NC(C)=C(C(=O)OCCN(C)Cc2ccccc2)C1c1cccc([N+](=O)[O-])c1", "note": "(stereo not shown)", "Mammalian (3T3) cell % growth at 10 uM": 99.8},
      {"smiles": "CN(C)CCCN1c2ccccc2Sc2ccccc21.Cl", "Mammalian (3T3) cell % growth at 10 uM": 98.7},
      {"smiles": "Cc1coc2c1C(=O)C(=O)c1c-2ccc2c1CCCC2(C)C", "Mammalian (3T3) cell % growth at 10 uM": 44.3},
      {"smiles": "CNC1CCC(c2ccc(Cl)c(Cl)c2)c2ccccc21.Cl", "note": "(stereo not shown)", "Mammalian (3T3) cell % growth at 10 uM": 100},
      {"smiles": "C[C@@H]1C[C@@H]([C@H](O)CC2CC(=O)NC(=O)C2)C(=O)[C@@H](C)C1", "Mammalian (3T3) cell % growth at 10 uM": 36.9},
      {"smiles": "CNc1ccccc1C(=O)N1CCc2c([nH]c3ccccc23)C1=O", "Mammalian (3T3) cell % growth at 10 uM": 75.7},
      {"smiles": "CN(C)C(=S)SSC(=S)N(C)C", "Mammalian (3T3) cell % growth at 10 uM": 0.3},
      {"smiles": "COc1ccc(-c2cc(=O)c3ccccc3o2)cc1", "Mammalian (3T3) cell % growth at 10 uM": 100},
      {"smiles": "C1CCC(C(CC2CCCCN2)C2CCCCC2)CC1.O=C(O)/C=C\\C(=O)O", "note": "(stereo not shown)", "Mammalian (3T3) cell % growth at 10 uM": -0.2}
    ]}
  ]
}
